# In the library only some 17% were active in any assay of this set; here they are far more common.
# HT1080NT lethal: kills 2HG-producing HT-1080-NT fibrosarcoma cells; HT-1080-NT fibrosarcoma viability, CellTiter-Glo ATP luminescence, 48 h; Potency, µM (doses to about 46.1 µM), for the others: at the highest dose activity, negative = less viability, hits mostly cytotoxic; 360,000 tested, 1.6% active;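 further: NT is the 2HG producing partner of a matched IDH1 knockdown line; 0% = DMSO-treated cells and -100% = media-only wells without cells; nearly all actives have a fitted effect of over 55% in size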
#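 Viability by CellTiter-Glo luminescence after 48 h compound exposure at 37C of HT-1080-NT cells (750/well, RPMI, 5% FBS). % activity scaled between DMSO wells and medium-only wells, then curve-fitted and categorized by curve class.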
# HT1080 IDH1KD tx: HT-1080 IDH1 knockdown cell toxicity (counter line). HT-1080 IDH1 knockdown viability, ATP luminescence, 48 h. Potency, µM (series often up to 46.1 µM), for inactives: at the highest dose activity, negative = toxicity, usual class: cytotoxic. 360,000 tested, 2% active. AID 686971;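 further: 0% = DMSO wells and -100% = cell-free medium wells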
#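 IDH1KD HT-1080 cells, 750/well, RPMI + 5% FBS; compound pinned after 2 h settling; 48 h, 37 °C; CellTiter-Glo luminescence; % activity normalised to DMSO and no-cell wells; curves fitted, classed by r2 and efficacy.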
# DT40 TDP1 no CPT: qHTS for Inhibitors of human tyrosyl-DNA phosphodiesterase 1 (TDP1): qHTS in cells in absence of CPT; DT40 Tdp1-/- hTDP1 cells, no CPT, ATP luminescence, 48 h; Potency, µM (doses to about 46.2 µM), for the others: at the top dose activity change, negative = growth inhibition, usual class: inhibitors; 420,000 tested, 15% active; further: on the % scale 0 is the no-effect control and ±100 the full control effect; nearly all actives have a fitted effect of over 55% in size
#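 Growth of hTDP1-complemented DT40 Tdp1-knockout cells is measured by ATP luminescence after at least 48 hr compound exposure at 37 °C, with DMSO substituting for the 20 nM CPT used in the parallel screen.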
# HepG2 tox-1: kills HepG2 cells in TGF-b inhibitor counter-screen. HepG2 CAGA-GFP viability, ATP luminescence, 18 h. Potency, µM (doses to about 46.1 µM), for inactives: at the highest dose activity change, negative = cytotoxicity, usual class: cytotoxic. 410,000 tested, 0.76% active
#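 HepG2 CAGA-GFP cells (1000/well, DMEM with 1% FBS) received compound, then TGF-beta at 500 pg/mL final, and were incubated 18 hours at 37 degrees C. Viability was read by CellTiter-Glo luminescence. Media-only wells were set as complete cell-killing and DMSO as no toxicity.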
# DT40 TDP1 CPT: DT40-hTDP1 cell growth loss with CPT; chicken DT40 Tdp1-/-;hTDP1 cells + 20 nM CPT, ATP luminescence, 48 h; Potency, µM (titrated, usually from 46.2 µM), for inactives: at the highest dose activity change, negative = growth inhibition, actives largely listed as inhibitors; 420,000 tested, 12% active; AID 686979; further: on the % scale 0 is the no-effect control and ±100 the full control effect; nearly all actives have a fitted effect of over 55% in size
#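 Chicken DT40 Tdp1-/- cells complemented with human TDP1, 400 cells/well, exposed to compounds plus 20 nM camptothecin for at least 48 h at 37 C; viability read as ATP content by CellTiter-Glo luminescence.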
# TGFb SMAD3 inh: blocks TGF-b signaling; HepG2 CAGA-GFP TGF-b/SMAD3 reporter, GFP fluorescence, 18 h; TGF-beta stimulated, 500 pg/mL final; Potency, µM (series often up to 46.1 µM), for inactives: at the top dose activity, negative = inhibition, usual class: inhibitors; 410,000 tested, 1.2% active; further: on the % scale 0 is the no-effect control and ±100 the full control effect; nearly all actives have a fitted effect of over 65% in size
#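 Using HEPG2 CAGA-GFP reporter cells at 1000 cells/well, we pinned test compounds, stimulated with recombinant TGF-beta (500 pg/mL final) and measured total well GFP after 18 h.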
# TGFb confirm: confirmation of TGF-b signaling inhibitors in HepG2 reporter cells | shares compounds with TGFb SMAD3 inh | HepG2 CAGA-GFP TGF-b reporter, GFP fluorescence, 18 h; cells stimulated with TGF-beta, 500 pg/mL | AID 720534 | 1,600 tested, 63% active | Potency, µM (top dose mostly 46.1 µM), inactives show top-dose activity, negative = inhibition, usual class: inhibitors; further: on the % scale 0 is the no-effect control and ±100 the full control effect; nearly all actives have a fitted effect of over 65% in size
# HepG2 tox-2: toxic to HepG2 cells in TGF-b counterscreen. shares compounds with TGFb SMAD3 inh. Potency, µM (titrated, usually from 46.1 µM), for inactives: at the top dose activity, negative = cytotoxicity, hits mostly inhibitors. HepG2 CAGA-GFP viability, ATP luminescence, 18 h; cells stimulated with TGF-beta, 500 pg/mL. AID 720535. 1,600 tested, 27% active; further: on the % scale 0 is the no-effect control and ±100 the full control effect; nearly all actives have a fitted effect of over 70% in size
# TGFb CCL64 inh: blocks TGF-b signaling in CCL64 reporter cells. shares compounds with TGFb SMAD3 inh. CCL64 CAGA-GFP reporter, TGF-b stimulated, GFP fluorescence, 18 h. Potency, µM (highest dose often 46.1 µM), for the others: top-dose activity, negative = inhibition, actives largely listed as inhibitors. 1,600 tested, 41% active. AID 720536; further: nearly all actives have a fitted effect of over 65% in size
# TGFb COP inh: TGF-b inhibition validated with COP promoter | shares compounds with TGFb SMAD3 inh | HepG2 COP-GFP TGF-b reporter, GFP fluorescence, 18 h; cells stimulated by added recombinant TGF-beta | Potency, µM (highest dose often 46.1 µM), for the others: top-dose activity, negative = inhibition, actives largely listed as inhibitors | 1,600 tested, 3% active | AID 720537; further: nearly all actives have a fitted effect of over 70% in size
# Numbers without * were called inactive; ? = inconclusive; / = not tested or not shown. The call rests on the fitted dose curve; in most records, active means well fitted curve in the direction sought with a large enough effect; inconclusive means small, poorly fitted or top-dose-only effect, or another doubt; inactive means no such curve, though single readings can be large; an effect the other way counts as inactive or inconclusive. Potency means the concentration at half of the fitted maximal effect.
SMILES,HT1080NT lethal,HT1080 IDH1KD tx,DT40 TDP1 no CPT,HepG2 tox-1,DT40 TDP1 CPT,TGFb SMAD3 inh,TGFb confirm,HepG2 tox-2,TGFb CCL64 inh,TGFb COP inh
Cc1onc(-c2ccccc2)c1C(=O)Nc1ncc([N+](=O)[O-])s1,?,?,21µM*,-35%,23µM*,8.9µM*,15µM*,?,23µM*,50%
CC[C@]12c3[nH]c4cc(-c5ccco5)ccc4c3CCN1C(=O)[C@@H](CC(=O)NCc1cccc(C(F)(F)F)c1)C[C@@H]2C(=O)N1CCN(C(=O)c2ccco2)CC1,-11%,-21%,8.2µM*,-5%,8.2µM*,11µM*,4.1µM*,-27%,?,18%
Cc1ccc(NC(=O)C2(c3ccc([N+](=O)[O-])cc3)CCCC2)cc1,-18%,0%,?,1%,?,?,-28%,-9%,-10%,0%
CC[C@]12c3[nH]c4cc(-c5ccco5)ccc4c3CCN1C(=O)[C@@H](CC(=O)NC/C=C(\C)CCC=C(C)C)C[C@@H]2C(=O)N1CCN(C(=O)c2ccco2)CC1,-20%,?,21µM*,-20%,?,10µM*,10µM*,-13%,13µM*,2%
c1ccc(Sc2ncnc3ccccc23)cc1,-26%,?,?,-36%,?,10µM*,10µM*,?,?,40%
Cc1ccc(CN2CC(N3CC=CC3)CS2(=O)=O)cc1 (stereo not drawn),18%,0%,-19%,-24%,?,-5%,/,/,/,/
CCCn1c(N)c(C(=O)CN(C)CC(=O)Nc2ccc(C)cc2)c(=O)[nH]c1=O,-7%,1%,-24%,25%,-10%,?,/,/,/,/
O=C(NC1CCCCC1)C(CCc1ccccc1)n1c(=O)c(-c2ccccc2)nc2ccccc21 (stereo not drawn),4%,1%,-29%,/,?,/,/,/,/,/
COc1ccc(S(=O)(=O)NCCSCc2cccs2)cc1,-1%,-12%,-12%,-10%,-24%,-6%,/,/,/,/
Cc1ccccc1NC(=O)c1ccc(Nc2c([N+](=O)[O-])cc([N+](=O)[O-])c3ccccc23)cc1,-17%,-8%,23µM*,-20%,?,?,?,-19%,2%,-1%
COC(=O)c1c(NC(=O)C2(C)Cc3ccccc3C(=O)O2)sc2c1CCCC2 (stereo not drawn),?,-16%,?,-1%,?,-4%,/,/,/,/
COc1ccc(OC)c(S(=O)(=O)Nc2cc(Cl)cc(Cl)c2)c1,-1%,-21%,2%,0%,17%,7.9µM*,21µM*,-8%,-27%,-15%
C=CC[C@@H](CC(=O)N[C@H](CO)Cc1ccccc1)C(=O)N[C@H](C)COC(=O)[C@@H](CC=C)CC(=O)OC(C)(C)C,1%,-1%,?,-3%,?,-19%,/,/,/,/

# Bioassay records deposited in PubChem by National Center for Advancing Translational Sciences (NCATS).
